In all, about 69,000 compounds went through this assay and about 8,600 (12%) showed an effect of 50% or more. The list comes from a sample in which strong results are over-represented; it also holds similar structures and randomly drawn compounds.
system: Plasmodium berghei; assay: Screen against P. berghei liver stage (PbLuc), transformed with Luciferase, at 10uM; assay type: functional, HepG2; conditions: tested at 10 uM

Row | Structure (SMILES) | INHIBITION [%]
1 | CN(Cc1cccc(C(N)=O)c1)c1ncc(C(N)=O)cc1Cl | 49.1
2 | CO[C@@H]1CO[C@@]2(CCCN(S(=O)(=O)c3ccccc3)C2)C1 | 40.4
3 | CN(C)C(=O)N1CCN(c2ccc(Cl)nn2)C(=O)C1 | 16.8
4 | Cc1ccc([C@@H]2CN(C(=O)c3ccccc3C)C[C@H]2N(C)C)cc1 | 39.5
5 | COCCn1c2c(ccc1=O)CC(NCc1cnn(C)c1)CC2 (stereo not given) | 55.7
6 | Cc1cnc(N2CCOC3(CCCN(C)C3)C2)nc1 (stereo not given) | 52.3
7 | CC(C)c1n[nH]c(C2CN(C(=O)CCn3ccccc3=O)CCO2)n1 (stereo not given) | 5.97
8 | CC(NCc1c(C(C)C)nn(C)c1N(C)C)C(=O)NC1CCCC1 (stereo not given) | -5.94
9 | c1ccc([C@@H]2CN(Cc3ccncc3)C[C@H]2c2cc[nH]n2)cc1 | 27.2
10 | CCC1=N[C@@]2(CC[C@@H]3CN(C(=O)NCc4ccccc4)C[C@@H]32)C(=O)N1 | 50
11 | COC(=O)c1cc(C)nc(N2CCN(Cc3cc(C(C)C)no3)CC2)n1 | 23.1
12 | COc1cccc(NC(=O)CC2Cn3ncnc3NC2=O)c1 (stereo not given) | 25.9
13 | Cc1cc(CN2CCc3nn(C(C)C)c(=O)cc3C2)no1 | 35.1
14 | CC(C)c1nccc(C2(c3ccccc3Cl)CCNCC2)n1 | 20.2
15 | CC(CNCc1ccc(Br)cc1)Oc1ccccn1 (stereo not given) | 13
16 | Cc1c(Cl)c(C(=O)NCc2ccc(F)cc2)nn1C | -6.18
17 | CC(C)c1ccc(/C=C/CC(=O)NC2CCN(C(N)=O)CC2)cc1 | 83.5
18 | CN1C(=O)CC(C(=O)O)C12CCN(Cc1ccc(Cl)cc1F)CC2 (stereo not given) | 7.84
19 | N#Cc1ccc(CN(CCF)Cc2cccc(F)c2)cc1 | 37.9
20 | Cc1nn(C)c2ncc(C(=O)N3CCNC(=O)C3)cc12 | 1.86
21 | CN(C)C(C(=O)N1CCCC1)c1ccccc1F (stereo not given) | 29.7
22 | CN(Cc1ccc(C#N)cc1)c1ncc(C(N)=O)cc1Cl | 65.4
23 | Cc1cnn(CC2CCCN2C(=O)Cc2ccc(C)nc2)c1 (stereo not given) | 17.4
24 | O=C(c1ccccn1)N1CCC(S(=O)(=O)c2ccccc2)C1 (stereo not given) | 45.5

Row | Structure (SMILES) | INHIBITION [%]
25 | Cc1nc(-c2cc(C(=O)N3CCCN(C)CC3)c3ccccn23)cn1C | 21.7
26 | CSCc1noc(-c2ccc(C)c(N3CCNC3=O)c2)n1 | 9.52
27 | Cc1ccc(CCN[C@@H]2c3ccccc3C3(CCNCC3)[C@H]2O)s1 | 54.4
28 | O=C(NCC(F)(F)F)c1ccc(-c2ccco2)[nH]c1=O | 14.4
29 | Cc1[nH]ccc1C(=O)N1CCOCC12CCCC2 | 19.3
30 | COc1cccc(CNc2cnn(CC(F)F)c2)c1 | 8.53
31 | COc1ccc(CN(C)CCS(=O)(=O)c2ccc(Cl)cc2)cc1OC | 68.8
32 | CCC(=O)N1CCC(c2nc(N3CCOCC3)ncc2S(C)(=O)=O)CC1 | 36
33 | COc1ncc(NCc2ccc(C#N)cc2)cc1C(N)=O | 8.12
34 | COCCC(Cc1cccc(Br)c1)C(=O)N(C)C (stereo not given) | -28.4
35 | COCCN1C[C@@H]2CN(Cc3ccoc3)CCC[C@]2(C(=O)O)C1 | -9.02
36 | CN1CC(c2ccccc2)CC12CCN(C(=O)c1cncc(Cl)c1)CC2 (stereo not given) | 8.47
37 | Cc1cc2ccncc2n1CC1(O)CCN(C(=O)c2ccncc2)CC1 | 7.19
38 | Cc1occc1C(=O)N1Cc2nccn2CC(CN2CCCC2)C1 (stereo not given) | 31.2
39 | Cc1ccc(C(=O)N2CCC3(CCN(c4ccsc4)C3=O)C2)cn1 (stereo not given) | -14.3
40 | OC(COCc1ccc(Cl)cc1)CN1CC(n2cccn2)C1 (stereo not given) | -3.6
41 | O=C(Cc1c[nH]c2ncccc12)NCC(O)c1ccccc1F (stereo not given) | 26.05
42 | CNC(=O)[C@H]1C[C@@H]2CN(C(=O)c3ccncc3)C[C@@H]2N1S(C)(=O)=O | 20.4
43 | CNC(=O)c1sc2ccccc2c1C1CCN(c2nc(C)cc(C)n2)C1 (stereo not given) | 0.696
44 | CSCc1cc(F)ccc1CNC(=O)N1CCCC1 | -110
45 | CCC(=O)Nc1cccc(C(=O)NCCC2=CSC3=NCCCN23)c1 | 50.3
46 | Cc1ccc(C(=O)N2CC[C@@]3(O)CCCC[C@H]3C2)cc1 | 56.3
47 | O=C(N1CCOCC1)[C@@]12CCO[C@@H]1CCN(Cc1cccc(F)c1)C2 | 95.1
48 | COc1cccc(C(=O)N2CCN(C(=O)CCn3ccnc3)CC2)c1 | 55

Row | Structure (SMILES) | INHIBITION [%]
49 | Fc1cccc(OC2CCN(Cc3ncc[nH]3)CC2)c1 | 40
50 | CCn1cnnc1CNC(=O)NC(C)C(C)C (stereo not given) | 10
51 | O=C(c1ccc(=O)[nH]n1)N1CCCC(O)(CN2CCC(F)(F)CC2)CC1 (stereo not given) | -18.8
52 | CCc1cccc(-n2nnc(C(=O)O)c2-c2ccncc2)c1 | 45.8
53 | O=C(NCc1ccco1)N1CCCCC1c1nc(C2CC2)no1 (stereo not given) | 16
54 | Cn1cc(CN2CCC(F)(F)C3(CCN(c4cnccn4)C3)C2)cn1 (stereo not given) | -31.5
55 | CN(C)C(=O)CN1CCCC(c2cncc(-c3cccc(Cl)c3)n2)C1 (stereo not given) | 35.2
56 | O=C(Nc1ccc(OC2CCCC2)cc1)C1CCCN1c1nccs1 (stereo not given) | 2.625
57 | CN(Cc1nc2c(cnn2C)c(=O)[nH]1)Cc1ccco1 | -5.07
58 | O=C(C1CCC1)N1CCC(c2ncc3c(n2)CCNC3)CC1 | -12.9
59 | CC(C)(C)C(CCO)NC(=O)Nc1ccncc1 (stereo not given) | 60.2
60 | Cc1cnn(C2CN(CC(=O)NCCc3ccccc3)C2)c1 | 27.4
61 | CNC(=O)Cc1ccccc1NC(=O)N[C@H]1c2ccccc2C[C@H]1O | 54.5
62 | CN(Cc1ccno1)c1nc(C2CCCC2)nc2c1cnn2C | 20
63 | COC(=O)c1ccc(CN2CCN(Cc3nc(C)no3)CC2)s1 | 23.2
64 | c1cc2nc(C3CCN(CC4CC4)CC3)nn2cc1N1CCCC1 | 8.47
65 | Cc1nccn1CCCN1CCCC(c2nccn2CC2CCC2)C1 (stereo not given) | 41.8
66 | CN(C)c1cc(CNC(=O)Nc2ccc(F)cc2)ccn1 | 17.8
67 | Cc1ccc(C(C)NC(=O)N2CCNC(=O)CC2)cc1F (stereo not given) | 42.3
68 | c1nc(N2CCCC2)ncc1CN1CCCC(CN2CCCCC2)C1 (stereo not given) | 21.1
69 | CSc1ccc(CN(C(=O)c2cc[nH]n2)C2CC2)cc1 | 59.1
70 | CN(C)Cc1cccc(-c2cccnc2C(=O)NCC2CC2)c1 | 18.4
